Assay results as given in PubChem BioAssay (EPA / NIEHS).
“And” between values parts separate entries of the source, which are not always exact repeats. Equal entries are not always repeated. Some compounds were tested as several samples or in several runs, with calls that do not always agree. The source made the active and inactive calls. How the source made its calls: active means hit-call score of the fitted dose curve at least 0.9, where 1 is the maximum; inactive means score below 0.9.

What was measured:
[1] = read-out: Tissue Factor, F3 (gene 2152); test: BSK_CASM3C_TissueFactor: BioMAP Diversity Plus: CASM3C Assay for Tissue Factor Biomarker Activity (AID 2283052); settings: primary human coronary artery smooth muscle cells; actives raise or lower the signal;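 further: cell surface tissue factor protein level read by ELISA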
[2] = read-out: Interferon-gamma inducible Protein 10 (IP10), CXCL10 (gene 3627); test: BSK_hDFCGF_IP10: BioMAP Diversity Plus: hDFCGF Assay for Interferon-gamma inducible Protein 10 (IP10) Biomarker Activity (AID 2283053); settings: primary human foreskin fibroblasts; actives raise or lower the signal
Method in brief: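 Primary foreskin fibroblasts, human; 24 h compound exposure; IP-10 by ELISA; bidirectional fit vs DMSO.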

[3] = read-out: Urokinase-type plasminogen activator receptor (uPAR), PLAUR (gene 5329); test: BSK_CASM3C_uPAR: BioMAP Diversity Plus: CASM3C Assay for Urokinase-type plasminogen activator receptor (uPAR) Biomarker Activity (AID 2283054); settings: primary human coronary artery smooth muscle cells; actives raise or lower the signal;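 further: cell-surface uPAR protein level quantified by ELISA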
[4] = read-out: Vascular cell adhesion molecule 1 (VCAM1), VCAM1 (gene 7412); test: BSK_CASM3C_VCAM1: BioMAP Diversity Plus: CASM3C Assay for Vascular cell adhesion molecule 1 (VCAM1) Biomarker Activity (AID 2283055); settings: primary human coronary artery smooth muscle cells; actives raise or lower the signal;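 further: VCAM-1 protein level quantified by ELISA on the cells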
[5] = read-out: Collagen III, COL3A1 (gene 1281); test: BSK_hDFCGF_CollagenIII: BioMAP Diversity Plus: hDFCGF Assay for Collagen III Biomarker Activity (AID 2283056); settings: primary human foreskin fibroblasts; actives raise or lower the signal
Method in brief: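 Response relative to DMSO, fitted in both directions, reflects ELISA-measured collagen III in human primary skin fibroblasts 24 h after compound addition.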

[6] = read-out: Epidermal growth factor receptor (EGFR), EGFR (gene 1956); test: BSK_hDFCGF_EGFR: BioMAP Diversity Plus: hDFCGF Assay for Epidermal growth factor receptor (EGFR) Biomarker Activity (AID 2283057); settings: primary human foreskin fibroblasts; actives raise or lower the signal
Method in brief: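 hDFCGF system, primary human foreskin fibroblasts; compound 24 h; EGFR measured by ELISA; DMSO = negative control/baseline; bidirectional fitting.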

[7] = read-out: Interleukin-8 (IL8), CXCL8 (gene 3576); test: BSK_hDFCGF_IL8: BioMAP Diversity Plus: hDFCGF Assay for Interleukin-8 (IL8) Biomarker Activity (AID 2283058); settings: primary human foreskin fibroblasts; actives raise or lower the signal
Method in brief: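 Fibroblast monolayers (human foreskin, hDFCGF) received test chemical for 24 h before ELISA detection of IL-8; either increases or decreases relative to DMSO count as activity.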

[8] = BSK_hDFCGF_Proliferation: Cell Proliferation Assessment in the BioMAP Diversity Plus: hDFCGF Assay (AID 2283059); settings: primary human foreskin fibroblasts;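 further: curves fitted for both rise and fall of signal versus DMSO baseline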
Method in brief: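 This proliferation readout used SRB total-protein staining of human foreskin fibroblasts […], normalized to DMSO with bidirectional curve fitting.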

[9] = read-out: Macrophage colony-stimulating factor (MCSF), CSF1 (gene 1435); test: BSK_hDFCGF_MCSF: BioMAP Diversity Plus: hDFCGF Assay for Macrophage colony-stimulating factor (MCSF) Biomarker Activity (AID 2283060); settings: primary human foreskin fibroblasts; actives raise or lower the signal
Method in brief: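 fibroblasts (human foreskin, primary), 24 h post-dose; M-CSF by ELISA; bidirectional fit, DMSO = baseline.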

[10] = BSK_hDFCGF_SRB: Viability Assessment in the BioMAP Diversity Plus: hDFCGF Assay (AID 2283061); settings: primary human foreskin fibroblasts;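 further: cells exposed to compound for 24 h before the read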
Method in brief: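 SRB-based viability read on primary human skin fibroblasts at 24 h: TCA fixation, 0.1% dye, 560 nm. Gain or loss of signal is fitted against the DMSO negative control.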

[11] = read-out: TIMP metallopeptidase inhibitor 1 (TIMP1), TIMP1 (gene 7076); test: BSK_hDFCGF_TIMP1: BioMAP Diversity Plus: hDFCGF Assay for TIMP metallopeptidase inhibitor 1 (TIMP1) Biomarker Activity (AID 2283062); settings: primary human foreskin fibroblasts; actives raise or lower the signal
Method in brief: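 Bidirectional curve fitting against DMSO baseline yielded this endpoint, based on ELISA detection of TIMP-1 in primary human foreskin fibroblasts exposed to compound for 24 h.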

[12] = read-out: Monokine induced gamma interferon (MIG), CXCL9 (gene 4283); test: BSK_hDFCGF_MIG: BioMAP Diversity Plus: hDFCGF Assay for Monokine induced gamma interferon (MIG) Biomarker Activity (AID 2283063); settings: primary human foreskin fibroblasts; actives raise or lower the signal
Method in brief: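 Endpoint derived by bidirectional fitting relative to DMSO; MIG quantified via ELISA in primary human foreskin fibroblasts harvested 24 h after dosing.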

[13] = read-out: Matrix Metallopeptidase 1 (MMP1), MMP1 (gene 4312); test: BSK_hDFCGF_MMP1: BioMAP Diversity Plus: hDFCGF Assay for Matrix Metallopeptidase 1 (MMP1) Biomarker Activity (AID 2283064); settings: primary human foreskin fibroblasts; actives raise or lower the signal
Method in brief: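 Primary human foreskin fibroblasts in the hDFCGF system were dosed with test chemical, and MMP1 was measured by ELISA 24 h later. Values come from bidirectional curve fitting against the DMSO baseline.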

[14] = read-out: Vascular cell adhesion molecule 1 (VCAM1), VCAM1 (gene 7412); test: BSK_hDFCGF_VCAM1: BioMAP Diversity Plus: hDFCGF Assay for Vascular cell adhesion molecule 1 (VCAM1) Biomarker Activity (AID 2283065); settings: primary human foreskin fibroblasts; actives raise or lower the signal;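 on AC50: VCAM-1 protein level quantified by ELISA after 24 h chemical exposure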
Method in brief: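 Measured after 24 h chemical treatment of primary human skin fibroblasts, VCAM-1 was detected by ELISA and concentration-response analysed in both directions versus DMSO vehicle.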

[15] = read-out: Plasminogen activator inhibitor-1 (PAI1), SERPINE1 (gene 5054); test: BSK_hDFCGF_PAI1: BioMAP Diversity Plus: hDFCGF Assay for Plasminogen activator inhibitor-1 (PAI1) Biomarker Activity (AID 2283066); settings: primary human foreskin fibroblasts; actives raise or lower the signal
Method in brief: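 Primary dermal fibroblasts (human foreskin), hDFCGF system; compound 24 h; PAI-1 by ELISA; bidirectional fit vs DMSO control.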

[16] = read-out: Intercellular Adhesion Molecule 1 (ICAM1), ICAM1 (gene 3383); test: BSK_KF3CT_ICAM1: BioMAP Diversity Plus: KF3CT Assay for Intercellular Adhesion Molecule 1 (ICAM1) Biomarker Activity (AID 2283067); settings: primary human keratinocytes with fibroblasts; actives raise or lower the signal
Method in brief: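 Bidirectional curve fitting against a DMSO baseline was applied to ICAM-1 ELISA signal from primary human skin co-cultures harvested 24 h after treatment, with SRB staining of parallel wells for overt cytotoxicity.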

[17] = read-out: Interferon-gamma inducible Protein 10 (IP10), CXCL10 (gene 3627); test: BSK_KF3CT_IP10: BioMAP Diversity Plus: KF3CT Assay for Interferon-gamma inducible Protein 10 (IP10) Biomarker Activity (AID 2283068); settings: primary human keratinocytes with fibroblasts; actives raise or lower the signal
Method in brief: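 Signal is secreted/surface IP-10 by ELISA in a human primary skin co-culture of keratinocytes and foreskin fibroblasts, taken 24 h post-dosing; DMSO served as negative control.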

[18] = BSK_KF3CT_SRB: Viability Assessment in the BioMAP Diversity Plus: KF3CT Assay (AID 2283069); settings: primary human keratinocytes with fibroblasts;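 further: total protein by sulforhodamine B staining as a cytotoxicity measure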
Method in brief: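 Human primary keratinocyte plus foreskin fibroblast co-culture exposed to chemicals for 24 h. Total protein measured by 0.1% sulforhodamine B staining after 10% TCA fixation, read at 560 nm; bidirectional fitting versus DMSO baseline.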

[19] = read-out: Interleukin-1 alpha (IL1a), IL1A (gene 3552); test: BSK_KF3CT_IL1a: BioMAP Diversity Plus: KF3CT Assay for Interleukin-1 alpha (IL1a) Biomarker Activity (AID 2283070); settings: primary human keratinocytes with fibroblasts; actives raise or lower the signal
Method in brief: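 Human keratinocyte plus foreskin fibroblast primary co-culture, sampled 24 h after chemical dosing. IL-1a measured by ELISA; responses fitted bidirectionally against DMSO baseline (negative control), so gain or loss of signal both count.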

[20] = read-out: TIMP metallopeptidase inhibitor 2 (TIMP2), TIMP2 (gene 7077); test: BSK_KF3CT_TIMP2: BioMAP Diversity Plus: KF3CT Assay for TIMP metallopeptidase inhibitor 2 (TIMP2) Biomarker Activity (AID 2283071); settings: primary human keratinocytes with fibroblasts; actives raise or lower the signal
Method in brief: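 Cells: human keratinocytes co-cultured with foreskin fibroblasts. Treat with chemical, 24 h. Measure TIMP-2 by ELISA; fit curves bidirectionally vs DMSO baseline.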

Measured: AC50

CN1CCC[C@H]1c1cccnc1
inactive: all assays above

CCc1nn(C2CCCCC2)c2cc(C3(C#N)CCC(C(=O)O)CC3)ccc12 (stereo not given)
inactive: [1] | [7] | [16] | [18] | [19]
active: [2] 4.83 µM | [3] 1.03 µM | [4] 5.03 µM | [5] 1.75 µM | [6] 1.26 µM | [8] 4.27 µM | [9] 5.16 µM | [10] 4.51 µM | [11] 3.54 µM | [12] 20 µM | [13] 8.18 µM | [14] 7.89 µM | [15] 5.35 µM | [17] 28.1 µM | [20] 11.5 µM

C[C@@H]1C[C@H]2[C@@H]3CCC4=CC(=O)C=C[C@]4(C)[C@@]3(F)[C@@H](O)C[C@]2(C)[C@@]1(O)C(=O)COP(=O)(O)O
active: [1] 122 nM and 674 nM | [2] 696 nM and 895 nM | [4] 0.1 µM | [8] 30.3 µM | [9] 615 nM and 730 nM | [10] 3.28 µM | [11] 2.65 µM | [13] 1.42 µM and 386 nM | [14] 8.68 µM
inactive: [1] | [2] | [3] | [4] | [5] | [6] | [7] | [8] | [9] | [10] | [11] | [12] | [13] | [14] | [15] | [16] | [17] | [18] | [19] | [20]

OCCC(F)(F)C(F)(F)C(F)(F)C(F)(F)C(F)(F)C(F)(F)F
inactive: [1] | [2] | [3] | [4] | [5] | [6] | [7] | [8] | [9] | [10] | [11] | [12] | [13] | [14] | [15] | [16] | [17] | [18] | [19] | [20]
active: [2] 52.6 µM | [5] 46.3 µM | [7] 46.4 µM and 57.9 µM | [8] 48.3 µM and 47.4 µM | [9] 54.2 µM | [10] 51.3 µM and 46.8 µM | [11] 53.1 µM and 47.1 µM | [12] 55.4 µM and 54.7 µM | [13] 55.1 µM | [14] 30 µM and 47.4 µM | [15] 53.5 µM and 55.3 µM
